{
  "source": "ChEMBL document CHEMBL3433997",
  "about": "“St. Jude Leishmania screening dataset” (2016)",
  "data": [
    {"biological_target": "Glucose transporter (Leishmania mexicana) (UniProt O61059)", "experiment": "ST_JUDE_LEISH: Cytotoxicity at 2uM final concentration against transgenic Leishmania Mexicana promastigotes LmGT2 that are glucose transport deficient and complemented with the L. Mexicana glucose transporter 2. Activity is measured by DNA content using SYBR green in vitro", "format": "functional", "units": {"inhibition": "%"}, "values": [
      {"smiles": "COc1ccc2[nH]ccc(=NN=Cc3ccc(N(C)C)cc3)c2c1", "inhibition": 0.57},
      {"smiles": "Cc1cccnc1CNc1nccc2c(C)c(C)[nH]c12", "inhibition": -0.37},
      {"smiles": "Cc1cccc2nc(-c3ccc(-c4ccc(CN5CCN(c6ccncc6)CC5)cc4)cc3)[nH]c12", "inhibition": 13.4},
      {"smiles": "N#Cc1ccc(N/C(=N\\c2ccc(-c3ccccc3)cc2)NC2CCCc3ccccc32)c(O)c1", "note": "(stereo unspecified)", "inhibition": -0.07},
      {"smiles": "COc1cccc(CNC[C@@H](O)[C@H](Cc2ccccc2)NC(=O)c2cc(C(C)C)cc(N3CCCC3=O)c2)c1", "inhibition": -1.21},
      {"smiles": "CO/C(=C\\C=C\\c1cc2cc(Cl)c(Cl)cc2[nH]1)C(=O)NCCCN1CCN(c2ccncc2)CC1", "inhibition": 3.48},
      {"smiles": "COc1ccccc1CCNc1nccc(N[C@@H](Cc2ccccc2)C(=O)NCc2cccs2)n1", "inhibition": -0.08},
      {"smiles": "O=C(N[C@@H](Cc1ccccc1)[C@H](O)CNC1CCc2ccccc2C1)c1cc(C2CCCC2)cc(N2CCCC2=O)c1", "note": "(stereo partly specified)", "inhibition": -4.47},
      {"smiles": "O=C(Nc1ccc([N+](=O)[O-])cc1)c1nn(-c2ccccc2)cc1/N=C/c1cccc(O)c1", "inhibition": -1.45},
      {"smiles": "O=c1cc(NCCCNCc2scc3c(Cl)cc(C(F)(F)F)nc23)[nH]c2ccccc12", "inhibition": 3.05},
      {"smiles": "O=C(N[C@@H](CC1CCCCC1)C(=O)NCCc1ccc(Cl)c(Cl)c1)c1ccc(O)c(-c2ccc(Cl)c(Cl)c2)c1", "inhibition": 1.25},
      {"smiles": "O=C(/C=C/c1ccc(Cl)c(Cl)c1)NCCCCCN1CCC(NC(=O)c2ccc([N+](=O)[O-])cc2)CC1", "inhibition": 9.31},
      {"smiles": "C=C[C@H]1CN(CCCCCCC)CC[C@H]1CC(=O)Nc1cnnc2ccc(OC)cc12", "inhibition": 4.78},
      {"smiles": "CCCN(CCC)C(C)CCC(C)Nc1c2ccc(Cl)cc2nc2ccc(OC)cc12", "note": "(stereo unspecified)", "inhibition": 2.82},
      {"smiles": "O=[N+]([O-])c1ccc(Nc2nc(NCc3ccccc3)nc(N/N=C/c3ccccc3[N+](=O)[O-])n2)cc1", "inhibition": 0.43},
      {"smiles": "O=C(NCCOc1ccccc1)[C@H](Cc1ccccc1)Nc1ccnc(NCC2CCCCC2)n1", "inhibition": 0.92},
      {"smiles": "CCc1cc2c3c(N)nc(N)nc3ccc2n1C(C)CC", "note": "(stereo unspecified)", "inhibition": 80.3},
      {"smiles": "c1ccc(-c2cc3cccc(-c4nc5cnccc5[nH]4)c3o2)cc1", "inhibition": 10.6},
      {"smiles": "CC(=O)Nc1cccc(CN(Cc2ccc(-c3ccc(CNCc4cccnc4)cn3)cc2)C(=O)Cc2cccnc2)c1", "inhibition": 14},
      {"smiles": "C=CCOC(=O)N1CCC(CNCc2ccc(-c3ccc(-c4nc5cc(C(F)(F)F)ccc5[nH]4)cc3)cc2)C1", "note": "(stereo unspecified)", "inhibition": 1.41},
      {"smiles": "CC(=O)Nc1nc(C(=O)Nc2ccc(-c3ccc(-c4nc5ccccc5[nH]4)cc3)cc2)cs1", "inhibition": 3.01},
      {"smiles": "CC(=O)Nc1ccc(CN(Cc2cccc(OC(C)(C)C)c2)Cc2ccc3c(c2)OCCO3)cc1", "inhibition": 6.39},
      {"smiles": "CCc1nc2nc(C)cc(Nc3ccc(F)c(Cl)c3)n2n1", "inhibition": -1.67},
      {"smiles": "CCOc1cc(C(=O)NCc2ccc(Cl)c(Cl)c2)ccc1-c1nc2cc(Cl)ccc2[nH]1", "inhibition": 7.21},
      {"smiles": "O=C(/C=C/c1ccc(Cl)c(Cl)c1)NCCCCCN1CCC(NC(=O)Nc2ccc(Cl)cc2Cl)CC1", "inhibition": -2.38},
      {"smiles": "CCCN(CCC)CCCNc1ccc(C(=O)Nc2ccc(OCC)cc2)cc1[N+](=O)[O-]", "inhibition": 5.32}
    ]}
  ]
}
